In PubChem BioAssay AID2625 (National Center for Advancing Translational Sciences (NCATS), 2010) one finds outcome data, which are given here for 40 compounds.

Each structure is given as a SMILES string. Inconclusive results are not listed. Calls of active or inactive are those of the source. Calls come from the whole dose curve; as a rule, active = well fitted curve in the direction sought with a large enough effect; inconclusive = small, poorly fitted or top-dose-only effect, or effect the other way, or another doubt; inactive = no such curve, though single readings can be large or run the other way.

In this test the target is Pyruvate kinase PKLR (Homo sapiens) (UniProt P30613). The test is described as follows: Secondary LDH Assay for Activators of Human Liver Pyruvate Kinase: for Probe SAR. As to conditions: purified hPK-L, LDH-coupled NADH fluorescence kinetic; series mostly up to 58.2 µM. The source says: NIH Chemical Genomics Center [NCGC]
Sequence of Pyruvate kinase PKLR (Homo sapiens) (P30613 whole entry, looked up): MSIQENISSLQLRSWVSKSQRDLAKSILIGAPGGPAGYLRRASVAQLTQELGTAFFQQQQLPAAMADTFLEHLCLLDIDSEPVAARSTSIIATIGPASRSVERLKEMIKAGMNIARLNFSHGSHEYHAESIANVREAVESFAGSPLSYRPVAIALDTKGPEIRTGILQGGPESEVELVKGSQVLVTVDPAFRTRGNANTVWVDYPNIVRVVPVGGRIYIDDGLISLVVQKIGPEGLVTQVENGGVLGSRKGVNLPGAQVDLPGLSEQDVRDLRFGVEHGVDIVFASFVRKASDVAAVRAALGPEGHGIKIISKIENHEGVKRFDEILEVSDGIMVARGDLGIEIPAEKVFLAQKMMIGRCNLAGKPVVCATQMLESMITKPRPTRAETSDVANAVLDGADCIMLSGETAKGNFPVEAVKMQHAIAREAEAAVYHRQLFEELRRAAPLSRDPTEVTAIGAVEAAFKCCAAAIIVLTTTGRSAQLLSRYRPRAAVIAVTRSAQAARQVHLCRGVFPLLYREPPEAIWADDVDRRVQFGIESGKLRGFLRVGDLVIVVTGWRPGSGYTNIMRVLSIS
Matthew G. Vander Heiden, M.D., Ph.D. [Harvard Medical School, 77 Avenue Louis Pasteur, Boston, MA 02115]
Human pyruvate kinase liver (hPK-L)enzyme was supplied as a highly purified (>95% pure) preparation from Harvard Medical School and a secondary assay was used to evaluate compounds. This assay couples the formation of pyruvate from hPK-R using lactate dehydrogenase (LDH) and NADH. The depletion of NADH is followed in a fluorescent-based kinetic assay that follows the formation of pyruvate to lactate, as catalyzed LDH. Pyruvate kinase substrates, PEP and ADP, were present in the assay at 0.1 mM and 4 mM respectively. In this kinetic assay initial rates were determined by following the fluorescence of NADH depletion.
NCGC Assay Protocol Summary:
Three uL of substrate mix (final concentration, 50 mM Tris-Cl pH 8.0, 200 mM KCl, 15 mM MgCl2, 0.1 mM PEP, 4.0 mM ADP, and 0.2 mM NADH) was dispensed into black-solid 1536 well plates. 23 nL of compounds were delivered by a pin tool and 1 uL of enzyme mix (final concentrations, 10 nM hPK-L and 1 uM of LDH) was added. Plates were immediately placed in ViewLux (Perkin Elmer) and NADH fluorescence was determined at 30 second exposure intervals for between 3 and 6 minutes. Data were normalized to the uninhibited and EC100 activation using known activators such as fructose-bis-phosphate.
Regarding `Cc1cc(NS(=O)(=O)c2ccc3c(c2)CCC(=O)N3)ccc1F`, the call was inactive. With `Cc1ccc(NS(=O)(=O)c2ccc3c(c2)oc(=O)n3C)cc1C` the entry was “inactive”; with `Cc1ccc(NS(=O)(=O)c2ccc3c(c2)CCC(=O)N3)cc1Cl`, “inactive”; with `CN=c1nc(-c2ccccc2)n(-c2ccccc2)s1`, “inactive”. For `Cc1ccc(NS(=O)(=O)c2ccc3ccccc3c2)cc1C` the value was “inactive”; for `COc1ccc(S(=O)(=O)Nc2ccc(C)c(C)c2)cc1`, “inactive”. As to `Cc1ccccc1Nc1c(-c2ccc(Cl)s2)nc2ccccn12`, the call was inactive.

With `O=C1c2ccccc2C(=O)N1c1cccc(=O)[nH]1`, the call was inactive. For `Cc1ccc(NS(=O)(=O)c2cc3c(cc2Cl)NC(=O)CO3)cc1C` the value was “inactive”; for `COc1cc(N2C(=O)c3ccccc3C2=O)c2ncccc2c1`, “inactive”; for `CCNc1cccc(S(=O)(=O)N2CCCN(S(=O)(=O)c3ccc4c(c3)OCCO4)CC2)c1`, “inactive”. Consider `O=C1c2ccccc2C(=O)N1c1ccc2ccccc2n1`, for which the result was inactive. On to `O=C1CCc2cc(S(=O)(=O)NCc3ccccc3)ccc2N1`, for which the call was inactive.

In the case of `O=C1CCc2cc(S(=O)(=O)Nc3ccc4ncccc4c3)ccc2N1`, the compound was classed as inactive.

Take `CCCCN1C(=O)c2ccccc2C1=O`: the compound was called inactive. With `Cc1ccc(NS(=O)(=O)c2cc3c(cc2Cl)CCC(=O)N3)cc1C` the entry was “inactive”; with `O=C1c2ccccc2C(=O)N1c1noc2ccccc12`, “inactive”; with `Cc1ccc(NS(=O)(=O)c2cccc(F)c2)cc1C`, “inactive”. With `Cc1ccc(NS(=O)(=O)c2cc3c(cc2F)NC(=O)CC3)cc1Cl` the entry was “inactive”; with `O=C1c2ccccc2C(=O)N1c1ccncc1`, “inactive”; with `O=C1CCc2cc(S(=O)(=O)Nc3ccc(-c4ccccc4)cc3)ccc2N1`, “inactive”. `Cc1ccccc1NS(=O)(=O)c1ccc2c(c1)CCC(=O)N2`: the result was inactive. With `Cc1ccc2nc(-c3cccs3)c(Nc3ccccc3)n2c1` the entry was “inactive”; with `O=C1CCc2cc(S(=O)(=O)Nc3cccc(-c4ccccc4)c3)ccc2N1`, “inactive”. With `O=C1c2ccccc2C(=O)N1c1cccc(O)c1` the entry was “inactive”; with `CNc1cccc(S(=O)(=O)N2CCN(S(=O)(=O)c3ccc4c(c3)OCCO4)CC2)c1`, “inactive”; with `Cc1ccc(NS(=O)(=O)c2ccc(N3CCCC3=O)cc2)cc1C`, “inactive”.

For `Cc1ccc2nc(-c3ccc(C)o3)c(Nc3ccc4c(c3)OCO4)n2c1`, the call was inactive. For `Cc1cc2c(s1)c1cnn(Cc3ccccc3F)c(=O)c1n2C` the value was “inactive”; for `Cc1ccc(Cl)cc1NS(=O)(=O)c1cc2c(cc1F)NC(=O)CC2`, “inactive”.

Regarding `O=S1(=O)N=C(Oc2ccc(Cl)cc2)c2ccccc21`, the compound was classed as inactive. For `CSc1cc2c(s1)c1cnn(Cc3cccc(N)c3)c(=O)c1n2C` the value was “inactive”.

Turning to `O=C1CCc2cc(S(=O)(=O)Nc3ccccn3)ccc2N1`, the compound was called inactive.

On to `CSc1cc2c(s1)c1cnn(Cc3cccc(O)c3)c(=O)c1n2C`, for which the compound was classed as inactive.

On to `O=C1c2ccccc2C(=O)N1c1ccccc1O`, for which the compound was classed as inactive. For `N#Cc1cccc(NS(=O)(=O)c2ccc3c(c2)CCC(=O)N3)c1` the value was “inactive”. Regarding `O=C1c2ccccc2C(=O)N1c1cc(=O)c2ccccc2[nH]1`, the compound was called inactive.

For `O=C1c2ccccc2C(=O)N1C1CCCCC1`, the result was inactive.

Consider `Cc1ccc(N2C(=O)c3ccccc3C2=O)c(C)c1`, for which the compound was called inactive.

Regarding `O=C1CCc2cc(S(=O)(=O)Nc3cccnc3)ccc2N1`, the outcome was inactive.
